TDP-43 rescue – rescues yeast from TDP-43 toxicity; Potency, µM (top dose mostly 46.1 µM), hits mostly activators; 45,000 tested, 0.45% active; AID 1347073; yeast TDP-43 toxicity rescue, BacTiter-Glo growth, 24 h; active = well fitted activation curve with a large enough effect; note: 0% is about no effect; nearly all actives have a fitted effect of over 55% in size
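TDP-43-expressing yeast, pregrown in raffinose, seeded at OD600 0.02 in galactose medium with compound for 24 hr at 30 deg C. Growth read by BacTiter-Glo luminescence, so rescue of toxicity appears as activation.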
Starred values were filed as active, the others as inactive; i = inactive. Shown is part of a subset that was picked to be rich in hits. Potency is the fitted concentration of half-maximal effect.

SMILES | TDP-43 rescue
O=C(CSc1nc2cc(Cl)ccc2s1)NCc1ccc2c(c1)OCO2 | i
Cc1ccccc1-c1cnn(-c2cccc([N+](=O)[O-])c2)c1N | 13µM*
N#C/C(=C/c1ccc(N2CCOCC2)o1)c1ccc(Br)cc1 | 14µM*
Cn1c(CCNC(=O)c2ccccc2F)nnc1SCC(=O)Nc1ccccc1F | i
CC(C)n1ncc2c(C(=O)NCCc3ccc(F)cc3)cc(C3CC3)nc21 | i
COc1ccc(CNC(=O)c2cc3sccc3n2C)cc1 | 13µM*
Clc1ccc(-c2cnc3ccccc3n2)cc1 | i
O=C(COc1ccc2ccccc2c1)NNC(=O)C(=O)Nc1ccccc1 | i
COc1cc(/C=C/C(=O)c2ccc3c(c2)OCCO3)cc(Br)c1OCC(=O)N(C)C | 16µM*
CCOc1ccc(CNC(=O)c2cc3oc4ccccc4c3n2C)cc1 | i
Cn1nccc1-c1coc2c(C(=O)NCC3CCOCC3)cccc12 | i
O=C(O)Cc1coc2ccc3ccccc3c12 | 13µM*
COc1ccccc1-c1cc2nc(NCCc3ccncc3)ccn2n1 | i
O=C(C1CCCN(S(=O)(=O)c2ccc(Cl)cc2)C1)N1CCCC1 (stereo not given) | i
CN(c1ccc(C(=O)N/N=C/c2cccc([N+](=O)[O-])c2)cc1)S(=O)(=O)c1ccccc1 | i
O=S(=O)(NCCC(c1ccc(F)cc1)c1ccco1)c1ccccc1 (stereo not given) | 18µM*
COCCn1c(SCC(=O)NNC(=O)c2ccccc2)nc2ccccc21 | i
COc1cc(Cl)cc(/C=C/c2ccc3ccccc3n2)c1OC(C)=O | 13µM*
CC1(C(=O)NC2CCCCC2)Cc2ccccc2C(=O)N1Cc1ccccc1Cl (stereo not given) | i
CC1(C)O[C@H]2[C@@H](O1)[C@@H](C(=O)Nc1ccc(F)c(F)c1)O[C@@H]1OC(C)(C)O[C@@H]12 | i
COc1ccc(CNC(=O)CCSCc2ccccc2Cl)c(OC)c1 | 14µM*
COc1ccc(NC(=O)CN2C(=O)C(c3ccc(C)cc3)=NC23CCCCCC3)cc1Cl | i
CCOc1ccc(C(=O)NC(C(=O)NCCc2ccc(OC(F)F)cc2)C(C)C)cc1 (stereo not given) | i
Cc1ccc(C)c(CN2C(=O)c3ccccc3S(=O)(=O)c3ccc(C(=O)N4CCCCC4)cc32)c1 | i
O=C(N/N=C\c1cccc([N+](=O)[O-])c1O)C1COc2ccccc2O1 (stereo not given) | 10µM*
SMILES | TDP-43 rescue
CCN(CC(=O)Nc1ccc2c(c1)OCCO2)CC(=O)Nc1ccc(C)c(S(=O)(=O)N(C)C)c1 | i
CC(C)CCNC(=O)C1CCC(CNc2c(N3CCCC3)c(=O)c2=O)CC1 (stereo not given) | i
O=S(=O)(c1ccccc1C(F)(F)F)N1CCN(c2ncnc3sccc23)CC1 | 11µM*
Cc1cc(Cl)ccc1NC(=O)C1CCN(c2nnc(-n3c(C)ccc3C)s2)CC1 | i
CNc1cncc(-c2ccc(OC)c(OC)c2)n1 | 11µM*
Cn1c(CCC(=O)OCC(=O)NCC(F)(F)F)nc(=O)c2ccccc21 | i
Cc1ccc(-c2nnc3c4ccccc4c(-c4ccccc4)nn23)cc1 | i
O=C(O)c1ccccc1C(=O)Nc1ccc(Oc2ccc3ccccc3c2)cc1 | 22µM*
CC1CCCN(CC(=O)NNC(=O)COc2ccc(Br)cc2)C1 (stereo not given) | i
O=C(CSCc1ccc(Cl)cc1)Nc1ccccc1O | i
O=C(Cn1cnnn1)NCCc1ccc(Cl)cc1Cl | i
COc1cc(CN2C[C@@H](CO)O[C@@H](n3cnc4c(NCC(C)C)ncnc43)C2)cc(OC)c1OC | i
O=C(O)CCC(=O)Nc1cccc(-c2csc(-c3ccccc3)n2)c1 | i
O=C(O)c1nn(CCOc2c(Cl)cccc2Cl)c(=O)c2ccccc12 | i
Cc1ccc(C)n1-c1nnc(N2CCCC(C(=O)NCc3ccc(Cl)cc3)C2)s1 (stereo not given) | i
O=C(NCCc1ccccc1)c1ccc(-c2cccnc2)c2ccoc12 | i
COc1ccc(-c2nc(CNS(=O)(=O)c3ccc(C)cc3)cs2)cc1 | i
COc1ccc(C(O)c2nc(-c3cccc(CO)c3)cs2)cc1 (stereo not given) | i
Cc1ccc(N=c2c([N+](=O)[O-])nn(-c3ccc4c(c3)OCCO4)n2O)cc1F | i
CC(O)(c1cccc(F)c1)c1nc(-c2cccc(F)c2)cs1 (stereo not given) | i
COc1ccc(S(=O)(=O)N2CCCCC2)cc1NS(=O)(=O)c1ccc(CNC(C)=O)cc1 | i
Nn1c(=O)c2ccccc2n2c(SCc3ccccc3)nnc12 | i
CN(Cc1cccc(F)c1)C(=O)CNS(=O)(=O)c1ccc2ccccc2c1 | i
O=C(O)C(NS(=O)(=O)c1ccc(F)cc1)c1ccccc1 (stereo not given) | i
Cn1c(=O)c2c(ncn2CCOc2ccc(Br)cc2)n(C)c1=O | 11µM*
COC(=O)c1ccc(NC(=O)Cn2cnc3c2c(=O)n(C)c(=O)n3C)cc1 | i
COc1cccc(CNC(=O)CCc2nnc3n(C)c(=O)c4sccc4n23)c1 | i
O=C(Nc1ccc(Cl)cc1)c1csc([C@@H]2C[C@H](O)[C@@H](CO)O2)n1 | i
CNS(=O)(=O)c1c(C)cc(C)c(N(C)S(=O)(=O)c2ccccc2)c1C | i
CCOc1ccccc1NC(=O)CSC1=NN2CCCC(=O)N=C2S1 | i

Bioassay records (PubChem BioAssay)
